# Measurements published in PubChem BioAssay AID2813 (NMMLSC, 2010).
# Several values for one entry are separate records, joined by “and”; a condition that tells them apart may be missing. Equal entries are not always repeated. About 20 (2%) of roughly 1,300 compounds were called active. The list is a sample of the results. Unmarked numbers belong to inactive results. Cut-off read from the data, not from the text of the source: active = inhibition above about 40%; inactive = the rest.
# Target: Integrin alpha-4 (Homo sapiens) (UniProt P13612)
# Sequence (P13612 whole entry, looked up): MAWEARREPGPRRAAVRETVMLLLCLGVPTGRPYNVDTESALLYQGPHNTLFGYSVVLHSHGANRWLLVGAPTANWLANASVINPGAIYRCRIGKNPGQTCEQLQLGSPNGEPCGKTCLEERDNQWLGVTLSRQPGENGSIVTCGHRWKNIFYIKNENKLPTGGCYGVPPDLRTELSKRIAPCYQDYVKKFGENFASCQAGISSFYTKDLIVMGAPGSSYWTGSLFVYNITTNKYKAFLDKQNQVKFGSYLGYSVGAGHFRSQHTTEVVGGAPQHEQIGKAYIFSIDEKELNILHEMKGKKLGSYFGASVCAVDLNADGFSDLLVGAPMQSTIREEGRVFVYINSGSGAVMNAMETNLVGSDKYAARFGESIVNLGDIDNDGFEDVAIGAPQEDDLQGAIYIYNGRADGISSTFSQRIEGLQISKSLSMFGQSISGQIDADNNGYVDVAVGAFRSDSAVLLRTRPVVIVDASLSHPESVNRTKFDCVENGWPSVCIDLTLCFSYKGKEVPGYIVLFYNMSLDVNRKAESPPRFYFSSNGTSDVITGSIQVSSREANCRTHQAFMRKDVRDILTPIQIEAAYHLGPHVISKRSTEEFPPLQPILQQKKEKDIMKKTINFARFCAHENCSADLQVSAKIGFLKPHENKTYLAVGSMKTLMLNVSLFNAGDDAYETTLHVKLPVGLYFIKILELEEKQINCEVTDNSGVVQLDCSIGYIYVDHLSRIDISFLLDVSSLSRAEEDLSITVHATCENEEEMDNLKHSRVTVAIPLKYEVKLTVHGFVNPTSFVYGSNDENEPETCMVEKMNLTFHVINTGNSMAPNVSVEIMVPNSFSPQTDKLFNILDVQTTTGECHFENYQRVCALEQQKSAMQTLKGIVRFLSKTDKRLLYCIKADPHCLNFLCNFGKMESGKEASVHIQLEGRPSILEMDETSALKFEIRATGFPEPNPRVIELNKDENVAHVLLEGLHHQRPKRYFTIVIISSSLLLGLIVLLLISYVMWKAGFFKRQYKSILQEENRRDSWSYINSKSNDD
# Assay: VLA-4 modulation in picked hits – cell-based, cherry-picked plates, U937, HUTS-21 LIBS antibody, confirmation (AID 2813);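 note: 0% = ligand without compound and 100% = no ligand background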
# Details: U937 cells, HUTS-21 LIBS mAb binding, flow cytometry; at 6.7 µM; stronger effect = higher value; LDV ligand present at threefold Kd
row,Structure (SMILES),inhibition
1,COc1ccc(C(=O)N2CCC(C(=O)Nc3cccc(C)c3)CC2)cc1OC,-6.72%
2,Cc1ccc(NC(=O)OCc2cncs2)cc1,11.7%
3,CC1(C)SC2C(NC(=O)COc3ccccc3)C(=O)N2C1C(=O)O (stereo not given),4.42%
4,COC(=O)[C@]1(Cc2ccccc2)N[C@H](CN(C)S(=O)(=O)c2ccc(OC(F)(F)F)cc2)[C@@H]2C(=O)N(Cc3ccccc3)C(=O)[C@@H]21,-5.51%
5,CSc1nc(-c2ccco2)nn1C(=O)CCc1ccccc1,9.03%
6,Cc1cccc(NS(=O)(=O)c2ccc(C)c(C(N)=O)c2)c1,0.43%
7,CC1(C(=O)NCCc2c[nH]c3ccccc23)C=CC2(CCCCC2)N1C(=O)c1ccccc1 (stereo not given),5.58%
8,CCCOc1ccc(N2C(=O)CC(N(CCc3ccc(S(N)(=O)=O)cc3)C(C)=O)C2=O)cc1 (stereo not given),-1.15%
9,CC(=O)NC12CC3CC(C1)CC(C(=O)N1CCN(S(=O)(=O)c4cccs4)CC1)(C3)C2,-0.75%
10,Cc1nn(CC(=O)Nc2ccc(C#N)cc2)c(C)c1[N+](=O)[O-],-11.4%
11,Nc1ccc(Cl)c(S(=O)(=O)Nc2ccccc2Cl)c1,-5.79%
12,O=C1Cc2cc(S(=O)(=O)Nc3cccc(F)c3)ccc2N1,-8.24%
13,CC(OC(=O)c1c(F)cccc1F)C(=O)NCCC1=CCCCC1 (stereo not given),1.98%
14,O=C(Nc1cccc(S(=O)(=O)Nc2ccc(Cl)cc2)c1)c1ccc2c(c1)OCCO2,-8.53%
15,Cc1cc(C)n(CC(O)CN(c2ccccc2)S(=O)(=O)c2ccc3ccccc3c2)n1 (stereo not given),11.9%
16,CC/C(O)=C1\C(=O)CC(C)(C)CC1=NCCc1nc2ccccc2[nH]1,-5.52%
17,CC(=O)c1cccc(NC(=O)C2CCN(C(=O)c3ccccc3Cl)CC2)c1,5.38%
18,COC(=O)c1c(NC(=O)c2c(Cl)cnn2C)sc(C)c1C,-13.4%
19,CCn1c(SCC(=O)Nc2nc(C)cs2)nnc1C(C)NC(=O)c1ccccc1 (stereo not given),0.62% and 0%
20,Cc1ccc(S(=O)(=O)N2[C@@H](c3ccc(Br)cc3)C(C(=O)O)=C[C@H]2CC2CCCC2)cc1,4.02%
21,Cc1cc(C)cc(C(=O)NCC(=O)OCC(=O)N2CCCCC2)c1,13.7%
22,Cc1ccnc(NC(=O)c2ccco2)n1,-3.54%

row,Structure (SMILES),inhibition
1,S=C(Nc1cccnc1)Nc1ccccn1,-4.45%
2,COc1cccc(-c2cccc(NC(=O)C3CCN(C4CCC4)CC3)c2)c1,3.49%
3,COc1cccc(N2CCN(C3CC(=O)N(c4ccc(Cl)cc4)C3=O)CC2)c1 (stereo not given),3.08%
4,CCOC(=O)N1CCN(S(=O)(=O)c2ccc3c(c2)C(C)C(=O)N3)CC1 (stereo not given),0.62%
5,CCOC(=O)C1CCCN(S(=O)(=O)c2ccc3c(c2)C(C)(C)C(=O)N3C)C1 (stereo not given),0.62%
6,CC(=O)c1ccc(N2CCN(S(=O)(=O)c3ccc4c(c3)CC(=O)N4C)CC2)cc1,-9.51%
7,O=C(CN1CCC(NC(=O)Nc2ccccc2)CC1)Nc1cccc([N+](=O)[O-])c1,1.64%
8,Cc1cnc(NC(=O)C2CCCC2)s1,-4.15%
9,Cc1ccc(S(=O)(=O)N2[C@@H](c3cccc4ccccc34)C(C(=O)O)=C[C@H]2C(C)(C)C)cc1,1.98%
10,CCCN(CC1COc2ccccc2O1)C(=S)Nc1ccc(C)cc1 (stereo not given),-14.3%
11,COCCNC(=O)Cn1cc2c(n1)CCCCC2,3.34%
12,CC(C)(C)NC(=O)NC(=O)COC(=O)Cn1c(C(F)(F)F)nc2ccccc21,-13.5%
13,COc1ccccc1NC(=O)c1cc(Cl)nnc1Cl,0%
14,COC(=O)N/N=C/c1c[n+]([O-])c2ccccc2[n+]1[O-],1.64%
15,COc1cccc(-c2sc3ccc(OC)cc3c2-c2ccc(OCCN3CCCCC3)cc2)c1,3.49%
16,CCc1ccc2c(c1)C1(NN=C(c3ccccc3)S1)C(=O)N2 (stereo not given),2.06%
17,Cc1cc(C(=O)OCC(=O)Nc2ccc(F)c(F)c2)c(C)o1,0%
18,CCNC(=S)NNC(=O)Cc1ccccc1,-5.51%
19,CCOC(=O)C1(S(=O)(=O)c2ccccc2)CCN(Cc2ccccc2)CC1,1.76%
20,COCCOC(=O)C1=C(C)Nc2nc(C)nn2C1c1ccccc1 (stereo not given),3.82%
21,CCCOc1ccccc1C1CC(=O)Nc2cc3c(cc21)OCO3 (stereo not given),37.9%
22,Cc1cc(C(=O)OCC(=O)NCc2ccco2)c(C)n1-c1ccccc1,24.9%

row,Structure (SMILES),inhibition
1,CCc1nnc(NC(=O)[C@@H](NC(=O)c2cccc(C)c2)C(C)C)s1,3.73%
2,O=C(Nn1c(-c2ccccc2)nc2ccccc2c1=O)c1ccc([N+](=O)[O-])cc1,-13.4%
3,CC(C)N(Cc1ccccc1)C(=S)Nc1ccc(OC(F)F)cc1,-7.72%
4,Cc1cnc(NC(=O)CSc2nnc(C)s2)s1,-0.75%
5,CCOc1ccc(N(CC(=O)Nc2ccccc2F)S(=O)(=O)c2c(C)[nH]c(=O)[nH]c2=O)cc1,5.58%
6,COc1ccccc1C1CC(=O)n2c(nc(-c3ccccc3)c2-c2ccccc2)S1 (stereo not given),-0.36%
7,COc1ccc(-c2sc3ccccc3c2-c2ccc(OCCN3CCOCC3)cc2)cc1,7.43%
8,CCOC(=O)C1(S(=O)(=O)c2ccc(Cl)cc2)CCN(Cc2ccccc2)CC1,5.07%
9,CC(=O)c1ccc(NC(=O)Cn2c(=O)oc3ccccc32)cc1,2.42%
10,CCOC(=O)c1ccc(N2C(=O)CC(N3CC(C)OC(C)C3)C2=O)cc1 (stereo not given),5.58% and 0%
11,Cc1cc(C)cc(OCC(=O)NCc2cc(C)nc3ccccc23)c1,-0.36%
12,NC(=O)Cn1c(=O)oc2ccccc21,-9.51%
13,Cc1c(CN2CCC(CO)(CCOc3ccccc3)CC2)[nH]c2ccc(Cl)cc12,22.3%
14,CCC(C)(C)NC(=O)c1cc([N+](=O)[O-])ccc1N1CCCCC1,-9.35%
15,O=C(CN1CCN(c2ncccn2)CC1)Nc1ccccc1C(F)(F)F,4.55%
16,Cc1ccccc1OCCC(=O)OCC(=O)NC(C)c1ccccc1 (stereo not given),9.45%
17,CC(=O)N1CCc2cc(S(=O)(=O)Nc3ccccc3N3CCN(C)CC3)ccc21,1.98%
18,Cc1nn(Cc2ccc(Cl)c(Cl)c2)c(C)c1NC(=O)c1cc(C2CC2)on1,-4.2%
19,COc1ccc2sc(-c3ccccc3OC)c(-c3ccc(OCCN4CCCC4)cc3)c2c1,-4.83%
20,O=C(Cn1c(NCCO)nc2ccccc21)c1ccc(Cl)cc1Cl,8.37%
21,Cc1ccc(/C=C/C(=O)OCC(=O)NCc2ccc(Cl)cc2)o1,-0.23%
